H9c2 protect = cardioprotection against H2O2-induced cell death, primary screen, uHTS, H9c2 cells, ATPLite luminescence; actives 0.63% (n = 360,000); AID 588492, 2011; H9c2 cardiomyocytes, H2O2 injury protection, 2 h; protection from H2O2 cell death, % at 20 µM;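 active means compounds giving at least 50% protection of heart cells from peroxide-induced death in the single-dose screen, raw or plate-pattern-corrected value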
Vif inh = HIV Vif self-association inhibitors, primary screen, imaging, HEK293T, single point. inhibition, % at 7.49 µM. actives 0.35% (n = 340,000). HEK293T cells, Vif self-association by quenched fluorescence, 24 h; in the data active means inhibition above about 50%, passing the limit was not always enough
N-glyco inh = increase of ERlucT glycosylation luciferase signal, primary screen, N-linked glycosylation inhibitor project, D54 ERlucT cells, luminescence, set 2; D54 ERlucT glycosylation luciferase reporter, 24 h; percent of 100 nM tunicamycin response; reporter increase, % at 12.5 µM; actives 0.23% (n = 360,000); AID 588692, 2011;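 active means mean luciferase reporter signal, scaled so untreated is 0 and the glycosylation-blocking control 100, at or above a set limit in every replicate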;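 further: luciferase carries N-glycosylation sites so blocking glycosylation raises the light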
ARNT TACC3 PPI = disruptors of ARNT/TACC3 protein interaction, primary screen, biochemical, AlphaScreen, single concentration; AlphaScreen His-ARNT PAS-B/GST-TACC3 binding, luminescence; TACC3 fragment carries E629A point mutation; inhibition, % at 9.99 µM; actives 0.66% (n = 390,000);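 active means mean inhibition of replicates at least 50% and at least half of replicates each reaching 50%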
aDG glyco up = activators of alpha-DG glycosylation, primary screen, uHTS, Pro5-aDG cells, AlphaScreen; alpha-DG glycosylation AlphaScreen (IIH6); 0% Pro5, 100% B10-LARGE cell signal; activation, % at 10 µM; AID 624168, 2012; actives 0.22% (n = 360,000);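 active means activation of at least 8% versus controls, or a plate z-score of at least 8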;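 further: Pro5 are CHO cells carrying HIG-tagged alpha-DG that lacks glycosylation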
aDG conf = alpha-DG glycosylation enhancers, retest, confirmation, single concentration, Pro5-aDG cells | shares compounds with aDG glyco up | IIH6 AlphaLISA; scaled to LARGE-overexpressing B10 cells as 100% | activation, % at 10 µM (by protocol) | actives 17% (n = 600) | AID 651671, 2012;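 active means activation of at least 7% in one or more replicates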;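 further: cells exposed to compound for two days before detection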
Of the large screens only hits and unclear results are named; the others gave an inactive call (follow-up assays come after a bar, where shown). Shown are actives, neighbours in structure and some others; about 1.7% of the full set was active somewhere.

Cc1noc(C)c1S(=O)(=O)Nc1ccc2c(c1)C(=O)N([C@H](C)CO)C[C@H](C)[C@H](CN(C)S(C)(=O)=O)OCCCC[C@@H](C)O2	none (no result: H9c2 protect, Vif inh, N-glyco inh, aDG glyco up)
CC(=O)Nc1ccc(NC(=O)CSc2nnc(-c3ccco3)o2)cc1	none
COc1ccc(CCN(C)c2ncnc3sccc23)cc1OC	none
O=C(CN1CCOCC1)N1CCCCN2[C@H](C1)[C@H](c1ccc(/C=C/c3ccccc3)cc1)[C@@H]2CO	none (no result: H9c2 protect, Vif inh, N-glyco inh, aDG glyco up)
Clc1cccc(-c2nc3c4ccccc4ccn3c2CC2CCCCC2)c1	aDG glyco up 11.0 (no result: Vif inh, ARNT TACC3 PPI) | aDG conf inactive
Cc1ccc(C)c(N2CCN(CCCNC(=O)Cn3cccc3C(=O)c3ccccc3)CC2)c1	aDG glyco up 10.5 | aDG conf inactive
COc1ccc(-n2c(=O)c3ccccc3n(Cc3ccccc3F)c2=O)cc1OC	aDG glyco up 1.8 | aDG conf inactive
CCN1C[C@@H](C)[C@H](OC)CN(C)C(=O)c2cc(NC(=O)NC(C)C)ccc2OC[C@H]1C	none (no result: H9c2 protect, Vif inh, N-glyco inh, aDG glyco up)
COc1cccc2c1NC(C(=O)O)C1CC=CC21 (configuration not stated)	none
COc1ccccc1NC(=O)Nc1nc(C(N)Cc2ccccc2)cs1 (configuration not stated)	aDG glyco up 7.4 (no result: ARNT TACC3 PPI) | aDG conf 6.9
O=C(CSc1nc(-c2ccc(F)cc2)nc2c1Cc1ccccc1O2)Nc1cccc(C(=O)O)c1	none
CC(C)c1cc(-c2cc(-c3ccc(Cl)cc3)on2)nc(NC2CCCC2)n1	aDG glyco up 5.7 | aDG conf inactive
CN1CCN(c2nc(-c3ccccc3O)nc3ccccc23)CC1	none
CC/C(=N\NC(=O)C1CCCC1)c1ccc(Br)cc1	aDG glyco up 8.8 | aDG conf inactive
O=C(CNc1cccc([N+](=O)[O-])c1)N/N=C/c1ccc([N+](=O)[O-])o1	aDG glyco up 18.9 | aDG conf 4.7
Brc1ccc(-c2csc(N3CCC(c4ccccc4)C3)n2)cc1 (configuration not stated)	none
COc1cccc(CNC(=O)C[C@H]2CC[C@@H](NC(=O)C3CC3)[C@H](CO)O2)c1	none (no result: H9c2 protect, Vif inh, N-glyco inh, aDG glyco up)
COC(=O)c1ccc(-n2c(C)cc(-c3csc(NC(=O)c4ccc(S(=O)(=O)N(C)C)cc4)n3)c2C)cc1	aDG glyco up 10.7 | aDG conf inactive
CCCN1C(=O)/C(=C/C=C2\N(CC)c3ccccc3C2(C)C)SC1=S	none
Nc1ccc(C(=O)N/N=C/c2sc(N3CCOCC3)nc2-c2ccccc2)cc1	none
Cc1cc(-c2csc(NC(=O)c3cccc(S(=O)(=O)N(C)C)c3)n2)c(C)n1-c1ccccc1	aDG glyco up 10.8 | aDG conf inactive
O=C(N/N=C/c1ccc([N+](=O)[O-])o1)c1ccccc1-n1cccc1	aDG glyco up 3.3 (no result: ARNT TACC3 PPI) | aDG conf inactive
Cc1cc(C)n(CCNC(=O)[C@H]2O[C@@H](n3ccc(=O)[nH]c3=O)[C@H](O)[C@@H]2O)n1	aDG glyco up 21.2 (no result: Vif inh, ARNT TACC3 PPI) | aDG conf inactive
CC(=O)c1cccc(NC(=O)/C=C/c2ccc([N+](=O)[O-])s2)c1	none
Cc1nc2ccc3nc(NC(=O)c4ccc5c(c4)OCCO5)sc3c2s1	aDG glyco up 7.7 | aDG conf inactive
CN1CCN(C(=O)C[C@@H]2CC[C@H]3[C@@H](COC[C@H](O)CN3Cc3cccc(Cl)c3)O2)CC1	none (no result: H9c2 protect, Vif inh, N-glyco inh, aDG glyco up)
CC1CCCCN1S(=O)(=O)c1ccc(C(=O)Nc2nnc(-c3ccccn3)o2)cc1 (configuration not stated)	none
O=[N+]([O-])c1ccc(NN=Cc2ccc(O)cc2O)nc1	none
O=C(C[C@@H]1CC[C@@H]2[C@H](COC[C@H](O)CN2Cc2nccs2)O1)NCc1ccccc1	none (no result: H9c2 protect, Vif inh, N-glyco inh, aDG glyco up)
O=C(CSc1nnc(NC(=O)c2ccco2)s1)Nc1ccccc1Br	aDG glyco up 2.2 | aDG conf inactive
O=Nc1c(O)[nH]c2ccc(F)cc12	none (no result: ARNT TACC3 PPI)
CC(O)CNc1nc2c(c(=O)n(C)c(=O)n2C)n1C/C=C/c1ccccc1 (configuration not stated)	none
CN1CCN(S(=O)(=O)c2ccc(N(C)Cc3ccc(C(F)(F)F)cc3)c([N+](=O)[O-])c2)CC1	aDG glyco up 5.8 (no result: ARNT TACC3 PPI) | aDG conf inactive
O=CNc1cc(-c2ccsc2)cn2c(-c3ccccc3)cnc12	none (no result: ARNT TACC3 PPI)
Cc1ccc(S(=O)(=O)NC(=O)NCc2ccccn2)cc1	aDG glyco up 51.4 | aDG conf inactive
Clc1ccc(-c2nc3c4ccccc4ccn3c2CC2CCCCC2)cc1	aDG glyco up 21.5 (no result: H9c2 protect, Vif inh, N-glyco inh, ARNT TACC3 PPI) | aDG conf inactive
CC(C)(C)c1ccc(C(=O)Nc2ccc(C(=O)NCc3cccnc3)cc2)cc1	aDG glyco up 2.3 (no result: ARNT TACC3 PPI) | aDG conf 4.5
NS(=O)(=O)c1ccc(CCNCc2cc(Br)ccc2OCc2ccccc2F)cc1	aDG glyco up 7.6 | aDG conf inactive
Cc1ccccc1Nc1nc(N)nc(COC(=O)c2ccco2)n1	aDG glyco up 3.8 | aDG conf inactive
CCOc1cc(/C=N/NC(=O)c2ccc(N(C)S(=O)(=O)c3ccccc3)cc2)ccc1OC	aDG glyco up 2.4 | aDG conf inactive
Cc1cc(=O)oc2cc(OCC(=O)N3CCc4ccccc4C3)ccc12	aDG glyco up 4.2 | aDG conf inactive
O=C(NCCCn1ccnc1)c1nn2c(C(F)(F)F)cc(-c3ccccc3)nc2c1Cl	none
CC1(C(=O)N/N=C/c2ccc([N+](=O)[O-])o2)CC1(Br)Br (configuration not stated)	aDG glyco up 4.6 | aDG conf inactive
Cc1ccccc1OCC(=O)N/N=C/c1ccc([N+](=O)[O-])o1	aDG glyco up 7.9 (no result: ARNT TACC3 PPI) | aDG conf inactive
O=C(N[C@@H]1CC[C@H](CCNS(=O)(=O)Cc2ccccc2)O[C@@H]1CO)c1cnccn1	none (no result: H9c2 protect, Vif inh, N-glyco inh, aDG glyco up)
Cc1ccc(CNC(=O)CN(C(=O)C2(C)CC(=O)N=C3C=CC=CN32)c2cccc(C)c2C)cc1 (configuration not stated)	aDG glyco up 2.6 (no result: ARNT TACC3 PPI) | aDG conf inactive
